Screens (PubChem BioAssay)
NLRP3 yeast inh: blocks the NALP3 inflammasome reconstituted in yeast | 330,000 compounds, 0.39% hits | Yeast reconstituted NLRP3/ASC/caspase-1, beta-gal luminescence, 24 h | inhibition, % at 10 µM;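 active = inhibition of 50% or more; inactive = inhibition below 50%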;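 note: plate controls were induced DMSO wells for no effect and uninduced yeast grown without galactose for full effect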
PolyA inhibitor: blocks polyadenylation in yeast reporter cells; S. cerevisiae SKY197-pL101 polyadenylation reporter, beta-gal luminescence; efflux-impaired pdr1/pdr3 knockout yeast; score 100 = 6 SD above DMSO; activity score, % at 12 µM; 300,000 compounds, 0.02% hits; AID 1875;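 active = lowest replicate activity score at least 50, where 100 means six control SD above control mean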;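 note: yeast exposed to compound for 9 h at 30 °C; higher score means more reporter readthrough which indicates perturbed polyadenylation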
dFosB act: mouse delta FosB homodimer activation | purified delta FosB, TAMRA-CDK5 oligo fluorescence polarization; percent of positive-control signal above neutral wells | activation, % at 25 µM | P13346 | 340,000 compounds, 0.99% hits;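 active = mean activation above about 17%, with every replicate also reaching it, limit read from the data, passing the limit was not always enough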
Target sequence (P13346 whole entry, looked up): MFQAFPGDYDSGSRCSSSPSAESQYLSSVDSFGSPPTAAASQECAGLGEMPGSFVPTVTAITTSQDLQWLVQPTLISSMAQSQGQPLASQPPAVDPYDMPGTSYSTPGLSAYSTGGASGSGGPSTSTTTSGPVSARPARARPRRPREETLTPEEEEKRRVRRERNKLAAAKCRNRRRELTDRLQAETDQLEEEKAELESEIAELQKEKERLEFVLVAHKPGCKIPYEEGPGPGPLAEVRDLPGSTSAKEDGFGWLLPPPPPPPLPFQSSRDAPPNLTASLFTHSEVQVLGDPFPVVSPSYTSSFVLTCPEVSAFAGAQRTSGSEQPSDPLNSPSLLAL
NALP1 inh: blocks the NALP1 inflammasome reconstituted in yeast | S. cerevisiae NALP1/ASC/caspase-1 growth, X-gal OD620, 72 h | inhibition, % at 10 µM | 280,000 compounds, 0.61% hits; in the data active = inhibition mostly above about 24%, no sharp cut-off; inactive = mostly below about 32%
EBNA-1 inhibitor: blocks EBNA-1 binding to DNA; EBNA-1 DNA binding, fluorescence polarization; inhibition, % at 14.8 µM; 300,000 compounds, 0.34% hits; in the data active = inhibition above about 28%
ZTA DNA inh: counter-screen for EBNA-1 inhibitors: inhibitors of Epstein-Barr virus ZTA | P03206 | ZTA-DNA binding, fluorescence polarization | inhibition, % at 11 µM | 320,000 compounds, 0.15% hits; in the data active = inhibition above about 33%
Target sequence (P03206 whole entry, looked up): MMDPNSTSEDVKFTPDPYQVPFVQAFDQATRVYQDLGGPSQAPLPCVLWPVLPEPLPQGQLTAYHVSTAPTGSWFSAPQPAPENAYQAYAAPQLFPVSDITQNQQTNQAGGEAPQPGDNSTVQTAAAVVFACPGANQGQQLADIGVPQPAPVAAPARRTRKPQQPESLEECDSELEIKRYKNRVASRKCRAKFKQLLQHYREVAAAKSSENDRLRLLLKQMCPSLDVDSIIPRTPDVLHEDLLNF
* marks the source's active call; other numbers are inactive results; . = no result shown; + = active, no number. Shown are actives, neighbours in structure and some others; about 2.2% of the full set was active somewhere.

SMILES | NLRP3 yeast inh | PolyA inhibitor | dFosB act | NALP1 inh | EBNA-1 inhibitor | ZTA DNA inh
O=C(Nc1ccc(S(=O)(=O)NCc2ccccc2)cc1)C1CCCCC1 | 3.9 | -11.6 | -3.2 | 32.3* | 9.0 | 10.9
COc1ccc(Cl)cc1C(=O)Nc1ccc(NC(C)=O)cc1 | 8.2 | 11.8 | 2.9 | 29.6 | -11.8 | 2.7
CCc1ccc(-c2nc(CN3CCCC(C(=O)NCCc4ccc(OC)c(OC)c4)C3)c(C)o2)cc1 (centres undefined) | 0.3 | 23.5 | -12.9 | 11.9 | -5.4 | 0.7
CC(=O)Nc1nc(-c2ccc([N+](=O)[O-])cc2)cs1 | 4.7 | 13.4 | 2.3 | 1.6 | -5.1 | 8.0
Cc1ccc2nc3c(c(Nc4ccccc4)c2c1)CCC3 | 23.0 | 5.2 | -18.0 | 41.2* | -11.2 | -5.8
COc1cccc(C2=NC(C)(C)NC(c3ccccc3O)C2)c1 (centres undefined) | 21.6 | -6.4 | 0.8 | 16.3* | 3.0 | 10.4
O=C(CSc1nc2ccccc2o1)Nc1ccc(N2CCOCC2)cc1 | 16.5 | -1.7 | -5.5 | 27.9* | -9.8 | -5.9
CCN(CC(=O)Nc1ccccc1C(F)(F)F)C(=O)CCc1nc2sc3c(c2c(=O)[nH]1)CCCC3 | 16.9 | -4.3 | 2.1 | . | -8.2 | 6.0
CC(=O)Nc1ccc(NC(=S)NC(=O)C2CCCC2)cc1 | 0.9 | 10.1 | 1.7 | 32.1* | 2.0 | 3.4
CN(Cc1ccccc1)C(=O)c1ccc([N+](=O)[O-])o1 | -0.7 | -17.5 | -0.1 | 48.0* | -18.8 | -16.6
CCN1C(=O)[C@@H]2[C@@H](c3ccc(-c4ccc(C(C)=O)cc4)c(OC)c3)N3CCCC[C@@]3(C(=O)OC)[C@@H]2C1=O | -0.2 | 4.1 | -1.3 | . | -12.9 | -5.3
CN1C/C(=C/c2cccnc2)C(=O)/C(=C/c2cccnc2)C1 | . | . | -2.6 | . | -1.8 | 19.2
CC(C)(C)c1ccc(C(=O)Nc2ccc(C(=O)NCc3cccnc3)cc2)cc1 | 10.9 | 3.4 | -18.9 | 35.2 | -12.7 | -10.5
CC(=O)N1CCc2cc(S(=O)(=O)NCCC(=O)Nc3cc(C)cc(C)c3)ccc21 | 14.1 | 11.9 | -0.4 | 40.2* | -0.5 | -7.5
CCCc1c(C(=O)N/N=C(/C)c2ccncc2)nnn1-c1nonc1N | 14.7 | 34.6 | -6.0 | 12.9 | 0.2 | -8.1
CN(C)CCNc1ccc2ncn3c4ccc(O)cc4c(=O)c1c23 | . | . | 63.9* | . | . | .
Oc1ccccc1N1CCN(c2ccc3ccccc3n2)CC1 | 22.6 | 3.8 | -7.7 | 16.7 | -6.0 | 13.1
CCCn1c(SCC(=O)Nc2nnc(CC)s2)nnc1-c1ccncc1 | 6.9 | 10.7 | -1.5 | 30.3* | -0.7 | 4.8
COc1cccc(-c2nc(CS(=O)(=O)CC(=O)Nc3c(C)cccc3C)c(C)o2)c1 | -3.2 | 7.3 | 15.0 | 10.8 | 1.5 | 1.1
COc1cccc(/C=N/NC(=O)CNC(=O)/C=C\c2ccccc2)c1O | -1.7 | -9.8 | 58.0* | -16.2 | -5.3 | -12.4
Nc1nc(NCCCN2CCOCC2)nc(Nc2cccc(F)c2)c1[N+](=O)[O-] | 25.4 | 12.2 | 25.8* | -7.8 | -1.0 | 0.4
N#C/C(=C\c1cn(CCOc2ccccc2)c2ccccc12)C(=O)NCc1cccs1 | 18.0 | -15.1 | 7.2 | 4.4 | 37.0* | -5.2
Cn1c(-c2ccsc2)c(-c2cccs2)c2cc(Br)ccc21 | 12.2 | . | 0.3 | . | . | 14.2
CCN(Cc1ccccc1)C1CCN(Cc2ccc(SC)cc2)CC1 | 26.2 | -22.3 | -13.9 | 27.8* | -5.6 | 9.8
COc1cc2c(cc1OC)C(O)C(O)(CO)C(C(=O)O)C2c1cc(OC)c(OC)c(OC)c1 (centres undefined) | . | . | -4.2 | . | . | .
SMILES | NLRP3 yeast inh | PolyA inhibitor | dFosB act | NALP1 inh | EBNA-1 inhibitor | ZTA DNA inh
COc1ccc(C(=O)N2c3cc4c(cc3C(C)=CC2(C)C)OCO4)cc1 | . | -19.6 | -8.1 | 26.3* | . | .
COc1ccc(Nc2nc(-c3ccncc3)nc3ccccc23)cc1 | 11.0 | -1.3 | -1.2 | 37.1* | -1.6 | 13.9
Cc1cc(C)n(CC(O)Cn2c3ccc(Br)cc3c3cc(Br)ccc32)c(=O)n1 (centres undefined) | 7.2 | 3.6 | 19.9* | -6.1 | 6.2 | 5.0
O=C(NCCO)Nc1ccc2nc(-c3ccco3)c(-c3ccco3)nc2c1 | 4.9 | . | . | 6.9 | 22.8 | 41.7*
Cc1cc(C)c(S(=O)(=O)c2cccc(Br)c2C)c(Cl)n1 | . | -7.4 | -6.7 | 15.4 | . | .
COc1ccc(S(N)(=O)=O)cc1C(=O)N(C)CC(=O)Nc1ccc(N2CCOCC2)cc1 | 14.3 | -3.4 | -2.3 | 20.7 | -7.4 | -2.3
CCOc1ccccc1N1CCN(C(=O)C2=CC=CN3CCS(=O)(=O)N=C23)CC1 | 6.5 | . | 3.3 | . | . | -4.9
COc1ccccc1Nc1nc(-c2ccccc2)nc2ccccc12 | 2.9 | -11.5 | -3.6 | -5.2 | 3.3 | -7.8
CCN=c1sc(C(=O)NCCc2ccccc2)cc(=O)n1CC | 22.9 | -8.9 | -7.5 | 16.3* | -6.0 | -11.2
CCNC(=O)NC(=O)COC(=O)c1cccc(S(=O)(=O)N2CC3(C)CC2CC(C)(C)C3)c1 (centres undefined) | 13.9 | -13.8 | -10.9 | . | -2.3 | -23.3
Cc1cc(C(=O)O)cc(S(=O)(=O)Nc2ccccc2C(=O)NC2CC2)c1C | 14.5 | . | 3.5 | . | . | .
NCCC1CCCC(CCN)N1 (centres undefined) | 21.3 | . | 4.2 | . | + | +
CCN(CC)CCCN(Cc1cc2ccc(C)c(C)c2[nH]c1=O)C(=O)NC1CCCCC1 | 12.8 | -0.2 | -1.9 | 23.3* | 6.5 | -7.1
Cc1c(C(=O)NC2CCN(Cc3ccccc3)C2)oc2c(Cl)cccc12 (centres undefined) | 26.6 | 2.3 | -15.8 | 39.3* | -4.1 | 5.9
O=C(Nc1ccccc1Br)c1cc(=O)c2ccccc2o1 | 21.4 | -7.0 | -4.2 | 9.1 | 0.6 | 6.9
CC(=O)Nc1nonc1NC(C)=O | 14.5 | 0.4 | 0.9 | -2.0 | -14.9 | 3.6
O=C(CSC(=S)N1CCCC1)c1ccccc1 | 22.8 | -4.1 | 0.5 | 3.3 | 3.3 | 16.0
Cc1nn(C)c(C)c1NC(=O)CN1CCC(O)(c2ccc3c(c2)OCO3)CC1 | 4.0 | -15.6 | 5.4 | 30.6* | -8.4 | -8.9
O=C(CCNS(=O)(=O)c1cccc2nsnc12)Nc1ccc2c(c1)OCCO2 | 5.9 | 2.7 | 1.9 | 5.8 | 0.3 | 19.7
CCCCN(C(=O)CSc1n[nH]c(-c2ccc(C)cc2)n1)c1c(N)n(CCCC)c(=O)[nH]c1=O | 7.7 | -3.9 | -12.5 | . | -0.4 | -15.0
COC(=O)C1CCN(Cc2cn(Cc3ccccc3)nc2-c2cc3ccccc3o2)CC1 | 20.0 | 8.2 | -4.3 | 32.0* | -2.8 | -8.9
CCOc1ccccc1NC(=S)NC(=O)C1CC1 | 8.7 | -8.3 | -12.4 | 26.2* | -0.9 | 2.9
C#CCNC(=O)C1=C[C@@H](C(C)(C)C)C[C@@H](OCc2ccc(CO)cc2)O1 | 12.1 | -7.7 | -14.9 | 29.7* | -7.7 | 0.3
CC(=O)Nc1ccc(NC(=O)c2cc(-c3cc(C)cc(C)c3O)n[nH]2)cc1 | 15.9 | -8.5 | 22.1* | 15.8 | -14.0 | -0.7
COc1ccc(-c2nc(CN3CCCC(C(=O)NC4CCCC4)C3)c(C)o2)cc1 (centres undefined) | 1.0 | 13.8 | -4.2 | 44.0* | 4.0 | 3.6
COc1ccc(Nc2c3ccccc3nc3ccccc23)cc1 | 6.8 | 13.7 | 59.8* | . | -8.8 | -16.1
